Results taken from PubChem BioAssay AID2732 (Emory University Molecular Libraries Screening Center, 2010).
About 8,200 (3.7%) of roughly 220,000 compounds were called active.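 How the source made its calls: active means compounds that reduced the stress-induced luciferase reporter signal by more than about 70% of percent inhibition (limit read from the data); inactive means the rest.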 What follows is part of a selection rich in actives, with near analogues and random picks from the rest.

Test: blockers of ER-stress CHOP reporter expression – cell-based, unfolded protein response, luciferase reporter, primary screen (AID 2732);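 further: 0% = tunicamycin plus vehicle and 100% = wells without tunicamycin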
Details: CHO-K1 CHOP-promoter luciferase, tunicamycin-induced, 15-18 h; at 10 µM; stronger effect = higher value

Row | Structure (SMILES) | inhibition
1 | O=C(NCc1cccnc1)C(=O)Nc1nc(-c2ccccc2)cs1 | 16.9% (inactive)
2 | C=CCN(CC=C)S(=O)(=O)c1ccc(C(=O)Nc2sc3c(c2C(N)=O)CCCCC3)cc1 | 41% (inactive)
3 | O=C(CS(=O)(=O)c1ccc(C(F)(F)F)cn1)NNC(=O)c1ccccc1 | 3.02% (inactive)
4 | COC(=O)c1cc(N2CCNCC2)nc2ccccc12 | 19.8% (inactive)
5 | C=CCNC(=S)N1CCc2[nH]c3ccccc3c2C1 | 0.96% (inactive)
6 | CC(C)(C)c1ccc(C(=O)NCCn2c(N)c(C#N)c3nc4ccccc4nc32)cc1 | 86.5% (active)
7 | O=C1N=C(N2CCc3ccccc3C2)S/C1=C\c1ccc(O)cc1 | -2.8% (inactive)
8 | COc1ccc(-c2csc(NC3OC(=O)c4ccccc43)n2)cc1 (stereo not given) | -118% (inactive)
9 | Cc1nc(/N=C(\N)NC(=O)NC2CCCCC2)nc2ccccc12 | 33.5% (inactive)
10 | C=CCN1CC(C)/C(=N\O)CC1C (stereo not given) | -23.6% (inactive)
11 | Cc1cc(Nc2ccc(N3CCOCC3)cc2)c2cccc(C)c2n1 | -27.9% (inactive)
12 | COc1ccc(-n2c(=S)[nH]c3sc4c(c3c2=O)CCc2ccccc2-4)cc1 | -20.5% (inactive)
13 | COc1ccc(C(=O)N2CC3(C)CC2CC(C)(C)C3)cc1OC (stereo not given) | -6.24% (inactive)
14 | CC(=O)c1nnn(-c2ccc(Cl)cc2C#N)c1C | 13.8% (inactive)
15 | Oc1ccc(/C=N/N(Cc2ccccc2)c2ccccc2)cc1 | 97.5% (active)
16 | O=C(Nc1nnc(CCN2CCCCC2)s1)c1cccc(Cl)c1 | 6.02% (inactive)
17 | O=C(NCCc1c[nH]c2ccc(Cl)cc12)c1ccc([N+](=O)[O-])cc1 | -3.24% (inactive)
18 | O=C(N/N=C/C=C/c1ccccc1)C1CC1(c1ccccc1)c1ccccc1 (stereo not given) | 82.4% (active)
19 | COc1ccccc1NC(=O)CCCc1c[nH]c2ccccc12 | 0.61% (inactive)
20 | O=C(COC(=O)c1n[nH]c2ccccc12)NCc1ccccc1 | 38.6% (inactive)

Row | Structure (SMILES) | inhibition
21 | CCNc1nc(NCC)nc(N/N=C/c2ccc(O)c(OC)c2)n1 | -5.61% (inactive)
22 | O=C(Nc1ccccc1)O/N=C1\CCCCC1c1ccc([N+](=O)[O-])cc1[N+](=O)[O-] (stereo not given) | 22.1% (inactive)
23 | CC12CN3CCN(CC(C3)/C1=N\NC(=O)c1ccccc1N)C2 | 7.18% (inactive)
24 | CCCc1nc(NCc2ccc3c(c2)OCO3)c2nnn(Cc3ccccc3Cl)c2n1 | 70.4% (active)
25 | CCOC(=O)N1CCN(C(=O)C2CCN(Cc3ccc(OC)cc3OC)CC2)CC1 | 18.3% (inactive)
26 | COc1ccc(C(=O)N/N=C2\CCS(=O)(=O)c3ccc(F)cc32)cc1OC | -0.83% (inactive)
27 | CCn1c(CN2C(=O)CSc3ccccc32)n[nH]c1=S | 11.5% (inactive)
28 | COc1ccc(-c2nn(C)c(=O)c3ccccc23)cc1CNC(=O)C1CCCCC1 | 4.54% (inactive)
29 | O=[N+]([O-])c1cccc(Nc2c3ccccc3nc3ccccc23)c1 | 47.9% (inactive)
30 | O=C(Nc1ccccc1N1CCN(c2ccccc2)CC1)c1cccc(F)c1 | 44.2% (inactive)
31 | CC1=C/C(=N\OS(=O)(=O)c2ccccc2)C=CC1=O | 108% (active)
32 | Cc1cc(C)cc(C(=O)NC(=S)Nc2ccc3[nH]c(=O)[nH]c3c2)c1 | 81.3% (active)
33 | Cc1ccc(N2C(=O)CC(N3CCSCC3)C2=O)c(C)c1 (stereo not given) | 19.1% (inactive)
34 | COc1cc(C(=O)N[C@@H](C)C(=O)NCc2ccco2)cc(OC)c1OC | 0.36% (inactive)
35 | O=C(c1ccc(=O)oc1)N1CCC(C(O)(c2ccccc2)c2ccccc2)CC1 | 18.9% (inactive)
36 | COc1ccc(C(=O)O/N=C(\N)Cc2ccc(Cl)cc2Cl)cc1OC | 60.4% (inactive)
37 | O=C1NNC(c2ccccc2)=N/C1=C\c1ccc(Cl)cc1 | 24.3% (inactive)
38 | Cc1ccc2c(C)c(C(=O)N3CCC(N4CCC(C(=O)NC5CC5)CC4)CC3)oc2c1 | 25.5% (inactive)
39 | CCOC(=O)c1sc(C)c2c1NC(C)(c1cccc3ccccc13)NC2=O (stereo not given) | 74.8% (active)
40 | Cc1cc(C(=O)NNS(=O)(=O)c2ccccc2C(F)(F)F)nn1C(C)(C)C | 14.2% (inactive)

Row | Structure (SMILES) | inhibition
41 | Clc1cccc(CN2COc3c(cc(Cl)c4cccnc34)C2)c1 | 108% (active)
42 | COC(=O)N(NC(=O)C(O)(C(C)C)C(C)C)c1ccccc1 | 16% (inactive)
43 | CCN(C(=O)COC(=O)c1ccc(COc2ccc3c(C)cc(=O)oc3c2)cc1)C1CCS(=O)(=O)C1 (stereo not given) | -17.9% (inactive)
44 | Cc1ccc(/C=N/NC(=O)COc2ccccc2-c2ccccc2)cc1 | 90.4% (active)
45 | CC1=NN(C(=O)c2ccccc2Br)C(O)(c2cccnc2)C1 (stereo not given) | -24.4% (inactive)
46 | N#Cc1ccc(C(=O)Nc2cccc3cccnc23)c(F)c1 | -2.37% (inactive)
47 | CN1CCN(c2cc3c(cc2F)c(=O)c(C(=O)O)cn3CCF)CC1 | 2.99% (inactive)
48 | CC1CC2=C(CC1/C=N/NC(N)=S)C(C)(C)CCC2 (stereo not given) | 89.8% (active)
49 | Cc1cccc(NC(=O)Nc2nnc(-c3ccccc3)o2)c1 | -9.17% (inactive)
50 | CC(OC(=O)c1ccc(NS(=O)(=O)c2ccc3[nH]c(=O)[nH]c3c2)cc1)C(=O)Nc1cccc(Cl)c1Cl (stereo not given) | -9.73% (inactive)
51 | COc1cc2c(cc1/C=C1/NC(=O)N(c3ccccc3)C1=O)OCO2 | -2.61% (inactive)
52 | C/C(=N/NC(=O)c1ccc(NC(=O)c2ccc(F)cc2)cc1)c1ccccc1 | 52% (inactive)
53 | Cc1nc2ccccc2cc1OCc1ccc(F)cc1 | 74.8% (active)
54 | COc1ccc(CN(Cc2ccc(OC)cc2)C(=O)c2cccs2)cc1 | -9.17% (inactive)
55 | CC(NS(=O)(=O)c1ccccc1)c1n[nH]c(=S)n1-c1ccccc1 (stereo not given) | 19.4% (inactive)
56 | COc1ccc(C(=O)Nc2ccccc2C(=O)N/N=C/c2ccccc2OC)cc1 | -12.8% (inactive)
57 | COCCNC(=S)N1CCN(C)CC1 | -18.1% (inactive)
58 | CCOc1ccc(N=Cc2c(O)n(-c3cccc(C)n3)c(=O)c3ccccc23)cc1 | -5.5% (inactive)
59 | O=C(Nc1ccccc1)Nc1nnc(COc2ccccc2F)s1 | 9.53% (inactive)
60 | COc1cc(/C=C2/C(=O)ON=C2C)ccc1OCc1ccccc1F | -26.4% (inactive)
